In PubChem BioAssay (Tox21):
Several values for one entry are separate records, joined by “and”; a condition that tells them apart may be missing. Identical values can stand only once. Results filed as inconclusive are left out. A call without a number means that no potency is given here. Where a structure was tested more than once in an assay, its records may differ in their call. Activity calls are given as the source filed them. The call rests on the fitted dose curve; in most records, active means well fitted activation curve with a large enough effect in the signal ratio in the repeat runs (not every such curve was filed as active); inconclusive means weak or mixed curves, or effect the other way; inactive means no such curve, though single readings can be large or run the other way; the % refers to the signal ratio.

experiment: qHTS assay for small molecule agonists of the antioxidant response element (ARE) signaling pathway (AID 743202); details: HepG2 ARE-bla reporter, beta-lactamase FRET, 16 h; series mostly up to 73.3 µM
Excerpt: U.S. Tox21 Program National Center for Advancing Translational Sciences [NCATS] NIH Chemical Genomics Center [NCGC] U.S. Environmental Protection Agency [EPA] National Institutes of Environmental Health Sciences [NIEHS] National Toxicology Program [NTP] U.S. Food and Drug Administration [FDA] Tox21 Assay Overview: Oxidative stress has been implicated in the pathogenesis of a variety of diseases ranging from cancer to neurodegeneration. The antioxidant response element (ARE) signaling pathway plays an important role in the amelioration of oxidative stress. The CellSensor ARE-bla HepG2 cell line (Invitrogen) can be used for analyzing the Nrf2/antioxidant response signaling pathway. Nrf2 (NF-E2-related factor 2) and Nrf1 are transcription factors that bind to AREs and activate these genes. The CellSensor ARE-bla Hep G2 cell line contains a beta-lactamase reporter gene under control of the Antioxidant Response Element (ARE) stably integrated into HepG2 cells. The activation of the report gene under culture conditions can be detected by fluorescence intensity. This cell line has been used to screen the Tox21 10K compound library to identify agonists that induce oxidative stress.
Tox21 Assay Protocol Summary: The ARE-bla cells were dispensed at 2,000 cells/5 ul/well in 1536-well black wall/clear bottom plates using a Multidrop dispenser. After the assay plates were incubated at a 37 C/5% CO2 incubator for 5 hours, 23 nL of compounds dissolved in DMSO, positive controls or DMSO only was transferred to the assay plate by a pin tool. The plates were incubated at 37 C for 16 hours. After 1 uL of LiveBLAzer B/G FRET substrate was added using a Flying Reagent Dispenser, the plates were incubated at room temperature for 2 hours, and fluorescence intensity was measured by an Envision plate reader.
Potency means the concentration at half of the fitted maximal effect.

Structure (SMILES)	Potency
Nc1ccc(-c2ccccc2)cc1	inactive and 27.3 µM (active)
Cc1ccc(N)c(N)c1	8.66 µM (active) and 10.9 µM (active)
CCCCNC(=O)n1c(NC(=O)OC)nc2ccccc21	inactive
CCN(CC)N=O	inactive
CNC(=O)N(C)c1nnc(C(C)(C)C)s1	inactive
CCOc1cc(C=O)ccc1O	inactive
c1ccc(NNc2ccccc2)cc1	inactive
C=C(C)C(=O)OCC1CO1 (stereo not given)	inactive
CC(C)NC(C)C	inactive
CCCCCCOC(=O)c1ccccc1C(=O)OCCCCCC	inactive
O=[N+]([O-])c1cccc2ccccc12	inactive
Cc1cc(Cl)ccc1OCCCC(=O)O	inactive
CC(C)=CC1C(C(=O)OCc2coc(Cc3ccccc3)c2)C1(C)C (stereo not given)	54.5 µM (active) and 30.6 µM (active)
CCN(CC)C(=O)/C(Cl)=C(\C)OP(=O)(OC)OC	inactive
N[C@@H](Cc1ccc(N(CCCl)CCCl)cc1)C(=O)O	inactive
CCC(C)(C)c1ccc(O)cc1	inactive
C#C[C@]1(O)CC[C@H]2[C@@H]3CCC4=CC(=O)CC[C@]4(C)[C@H]3CC[C@@]21C	inactive
CCCCC(CC)COC(=O)Cl (stereo not given)	inactive
COc1ccc(C(CN(C)C)C2(O)CCCCC2)cc1 (stereo not given)	inactive
O=Cc1ccco1	inactive

Structure (SMILES)	Potency
CCOP(=S)(OCC)O/N=C(\C#N)c1ccccc1	inactive
CCCCCCCCCCCOC(=O)c1ccccc1C(=O)OCCCCCCCCCCC	inactive
CCCCCCCCOC(=O)c1ccccc1C(=O)OCCCCCCCC	inactive
N#CC(Br)Br	34.2 µM (active)
COC(=O)c1sccc1S(=O)(=O)NC(=O)Nc1nc(C)nc(OC)n1	inactive
O=P(Oc1ccccc1)(Oc1ccccc1)Oc1ccccc1	inactive
CCC(C)c1ccc(O)cc1 (stereo not given)	inactive
c1ccc(N=Nc2ccccc2)cc1	inactive
OCC(O)CO	inactive
CCCCC(CC)COC(=O)c1ccc(C(=O)OCC(CC)CCCC)c(C(=O)OCC(CC)CCCC)c1 (stereo not given)	inactive
COP(=O)(OC)OC	inactive
NC(=S)Nc1ccccc1	inactive
Cc1ccc(OP(=O)(Oc2ccc(C)cc2)Oc2ccc(C)cc2)cc1	inactive
CCN(N=O)C(N)=O	inactive
Nc1ccc(Cl)c(Cl)c1	inactive
Nc1cccnc1	inactive
CC(C)(OOC(C)(C)c1ccccc1)c1ccccc1	inactive
C=CCc1ccc(OC)cc1	inactive
CC(C)C(=O)OCC(C)(C)C(OC(=O)C(C)C)C(C)C (stereo not given)	inactive
CCOC(=S)S	inactive
